ClpP mod: qHTS Assay for Activators of ClpP; ATP-dependent Clp protease proteolytic subunit (Bacillus subtilis (strain 168)), P80244; purified B. subtilis ClpP, FRET peptide cleavage, 20 min; Potency, µM (top dose mostly 57.5 µM); 340,000 tested, 1.9% active; active = well fitted falling curve with a large enough effect; inconclusive = small, poorly fitted or top-dose-only effect; inactive = no such curve, though single readings can be large or run the other way; note: the source files actives as falling curves though it sought activators and does not explain the sign; nearly all actives have a fitted effect of over 65% in size
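FRET quenching reversal measured ClpP activation: 10 microg/mL B. subtilis ClpP at pH 8 with the FRET-FV decapeptide, read at 430 nm after 320 nm excitation. The 20-min minus 0-min signal was scaled between DMSO/no-enzyme wells and ADEP (5.8 microM final).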
TDP1 cell noCPT: qHTS for Inhibitors of human tyrosyl-DNA phosphodiesterase 1 (TDP1): qHTS in cells in absence of CPT; DT40 Tdp1-/- hTDP1 cells, no CPT, ATP luminescence, 48 h; Potency, µM (series often up to 46.2 µM), hits mostly inhibitors; 420,000 tested, 15% active; AID 686978, 2013; note: nearly all actives have a fitted effect of over 55% in size
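Growth of hTDP1-complemented DT40 Tdp1-knockout cells is measured by ATP luminescence after at least 48 hr compound exposure at 37 °C, with DMSO substituting for the 20 nM CPT used in the parallel screen.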
TDP1 inh: qHTS Assay for Inhibitors of Tyrosyl-DNA Phosphodiesterase (TDP1). Tyrosyl-DNA phosphodiesterase 1 (Homo sapiens), Q9NUW8. recombinant TDP1, AlphaScreen DNA substrate cleavage. AID 485290, 2010. 350,000 tested, 0.28% active. Potency, µM (titrated, usually from 130 µM), usual class: inhibitors; note: nearly all actives have a fitted effect of over 40% in size
Target sequence (Q9NUW8 whole entry, looked up): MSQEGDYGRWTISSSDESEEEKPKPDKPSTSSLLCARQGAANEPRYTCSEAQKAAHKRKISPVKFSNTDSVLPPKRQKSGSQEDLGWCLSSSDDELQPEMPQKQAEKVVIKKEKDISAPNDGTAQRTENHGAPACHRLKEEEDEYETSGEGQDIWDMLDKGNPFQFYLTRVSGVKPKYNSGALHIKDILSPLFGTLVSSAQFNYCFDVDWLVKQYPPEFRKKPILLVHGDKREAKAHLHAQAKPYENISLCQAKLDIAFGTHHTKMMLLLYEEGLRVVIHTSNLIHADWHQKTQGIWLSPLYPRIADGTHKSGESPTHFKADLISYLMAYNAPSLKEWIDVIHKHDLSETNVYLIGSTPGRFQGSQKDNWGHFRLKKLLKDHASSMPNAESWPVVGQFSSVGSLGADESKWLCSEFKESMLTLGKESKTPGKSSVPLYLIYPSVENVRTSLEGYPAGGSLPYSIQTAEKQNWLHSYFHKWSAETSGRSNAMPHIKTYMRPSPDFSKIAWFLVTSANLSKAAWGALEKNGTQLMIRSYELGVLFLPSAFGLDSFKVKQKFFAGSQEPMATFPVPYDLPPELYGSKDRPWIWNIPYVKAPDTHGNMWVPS
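E. coli-derived human Tdp1, 1 nM final. Cpd preinc 15 min RT; substrate 15 nM final, 5 min RT; AS bead mix 10 ug/ml final, 10 min RT. Signal loss = tyrosine-FITC cleavage. No-enzyme wells = max signal.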
TDP1 cell CPT: qHTS for Inhibitors of human tyrosyl-DNA phosphodiesterase 1 (TDP1): qHTS in cells in presence of CPT | chicken DT40 Tdp1-/-;hTDP1 cells + 20 nM CPT, ATP luminescence, 48 h | Potency, µM (titrated, usually from 46.2 µM), hits mostly inhibitors | 420,000 tested, 12% active | AID 686979, 2013; note: nearly all actives have a fitted effect of over 55% in size
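Chicken DT40 Tdp1-/- cells stably complemented with human TDP1 were seeded at 400 cells/well in medium containing 20 nM camptothecin, exposed to pin-transferred compounds, and grown at 37 °C for at least 48 hr. Viability was read as ATP luminescence.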
Each line names hits and unclear results; the compound was inactive in the other large screens. Hits are enriched below; roughly 17% of the tested compounds scored in any of these assays. Unless noted, calls come from the whole dose curve; as a rule, active = well fitted curve in the direction sought with a large enough effect; inconclusive = small, poorly fitted or top-dose-only effect, or another doubt; inactive = no such curve, though single readings can be large; an effect the other way counts as inactive or inconclusive.

CCN(CC)S(=O)(=O)c1ccc(Nc2nc3ccccc3n3nnnc23)cc1	ClpP mod inconclusive, TDP1 cell noCPT 16.4µM, TDP1 cell CPT 23.1µM
Cc1ccc(-n2nc(C(=O)Nc3ccc(F)cc3F)c3c4ccccc4n(C)c3c2=O)cc1	none
Cc1ccc(C)c(Cn2c3ccccc3c3cnn(CC(=O)NC(C)CCc4ccccc4)c(=O)c32)c1 (centres undefined)	TDP1 cell noCPT 3.3µM, TDP1 cell CPT 3.3µM
C=CCN1c2ccccc2[C@]23C[C@@H](C(=O)OC)N(C(=O)c4ccc(Br)cc4)C2=NC(C(=O)OC)=C(C(=O)OC)[C@H]13	TDP1 cell noCPT inconclusive, TDP1 cell CPT inconclusive
CCCS(=O)(=O)Nc1cc(-c2cn3ccc(C)cc3n2)ccc1C	TDP1 cell noCPT inconclusive
COc1ccc(NC(=O)Cn2c(=O)oc3cc(S(=O)(=O)N4CCCC4)ccc32)cc1OC	TDP1 cell noCPT inconclusive, TDP1 cell CPT inconclusive
CCN(CC)S(=O)(=O)c1cccc(C(=O)N[C@H](C(=O)Nc2nc3ccccc3s2)C(C)C)c1	TDP1 cell noCPT 15µM, TDP1 cell CPT inconclusive
COc1cccc(OCCn2cc(C(C)=O)c3ccccc32)c1	TDP1 cell noCPT 18µM, TDP1 cell CPT 12µM (no result: TDP1 inh)
CNS(=O)(=O)c1ccc(C(=O)NCC(=O)NC(C)c2cccs2)cc1 (centres undefined)	none
N#Cc1c(-n2cccc2/C=N/O)sc2c1CCCC2	TDP1 cell noCPT inconclusive, TDP1 cell CPT inconclusive
Cc1ccc(NS(=O)(=O)c2ccc(C(=O)N3CCCCCC3)cc2)cc1	TDP1 cell noCPT inconclusive, TDP1 cell CPT inconclusive
OC(CSc1ccccc1Cl)CN1CCN(c2ccc(F)cc2)CC1 (centres undefined)	TDP1 cell noCPT 23µM, TDP1 cell CPT 18µM
OC[C@@H]1CN(CCN2CCOCC2)C[C@H](n2cnc3c(NC4CCCC4)ncnc32)O1	none (no result: TDP1 inh)
O=C(OCC(=O)N1CCCC1=O)c1cccc([N+](=O)[O-])c1	none
CCOC(=O)c1c(NC(=O)c2cc(-c3ccc(OC)c(OC)c3)on2)sc2c1CCCC2	none
COCCCn1c(SCC(=O)NCc2ccccc2)nc2c(sc3ccccc32)c1=O	none
COc1ccc2c(CN3CCN(c4ccc(Cl)c(Cl)c4)CC3)cc(=O)oc2c1	ClpP mod inconclusive, TDP1 cell noCPT 13µM, TDP1 cell CPT 21µM (no result: TDP1 inh)
Cc1cc(C)cc(N(CC(=O)Nc2c(C)cc(C)cc2C)S(=O)(=O)c2c(C)nn(C)c2C)c1	TDP1 cell noCPT inconclusive, TDP1 cell CPT inconclusive
COC(=O)c1sccc1S(=O)(=O)N(CC(=O)NCc1ccc(C)cc1)c1ccc(C)cc1	TDP1 cell noCPT inconclusive, TDP1 cell CPT 23.1µM
CCOC(=O)c1c(NC(=O)CSc2nnc(-c3c[nH]c4ccccc34)n2CCOC)sc2c1CCCC2	TDP1 cell noCPT 15µM, TDP1 cell CPT 23µM
CCOC(=O)C1(C)CCCN(C(=O)c2cccs2)C1 (centres undefined)	none (no result: TDP1 inh)
CCN1CCN(C(=O)Cn2cnc3sc(C)c(S(=O)(=O)N4CCN(c5ncccn5)CC4)c3c2=O)CC1	none (no result: ClpP mod)
C#CCn1c(COc2ccccc2C)nc2ccccc21	TDP1 cell noCPT inconclusive
CCOCCCNC(=O)C1CCCN(c2ncnc3onc(C)c23)C1 (centres undefined)	TDP1 cell noCPT 21µM, TDP1 cell CPT 16µM
CC1CCN(C(=O)c2nc[nH]c2C(=O)N2CCC(C)CC2)CC1	none
Cc1ccc2c(c1)-c1c(cnn1CC(=O)Nc1ccccc1N1CCN(C)CC1)CO2	TDP1 cell noCPT inconclusive, TDP1 cell CPT inconclusive
O=C1C2C3C=CC(C3)C2C(=O)N1c1ccc(-c2nc3ccccc3o2)cc1 (centres undefined)	ClpP mod 6.3µM
CCOC(=O)c1c(NC(C)=O)c2c3c(sc2n1Cc1ccc(Cl)cc1)CCCC3	TDP1 cell noCPT 15µM, TDP1 cell CPT inconclusive
NC(=O)C1CCCN(Cc2ccc3c(c2)CN(Cc2ccccc2)CCO3)C1 (centres undefined)	none (no result: ClpP mod, TDP1 inh)
Cc1ccc(C)c(C(=O)COc2ncnc3ccccc23)c1	TDP1 cell noCPT inconclusive, TDP1 cell CPT 18µM
CCc1nn(CC(=O)NCCCN2CCc3ccccc3C2)c(=O)c2cc3sccc3n12	TDP1 cell noCPT inconclusive, TDP1 cell CPT 23.1µM
C=CCS/C(=N\n1cnc2ccccc2c1=O)N1CCCCC1	TDP1 cell noCPT 18µM, TDP1 cell CPT 26µM
O=C(N/N=C/c1ccccn1)c1ccc(Br)cc1	TDP1 cell noCPT 15µM, TDP1 cell CPT 21µM
O=C(Nc1nc2cc3c(cc2s1)OCO3)C1=COCCO1	TDP1 cell noCPT 13µM, TDP1 cell CPT 8.2µM
COc1ccc(CCNC(=O)C/C(C)=N/NC(=O)C23CC4CC(CC(C4)C2)C3)cc1OC	TDP1 cell noCPT 7.3µM, TDP1 cell CPT inconclusive
CCN(CC)CCC(c1ccc2c(c1)OCO2)c1c(OC)cc(OC)c2ccc(=O)oc12 (centres undefined)	TDP1 cell noCPT 18.4µM, TDP1 cell CPT 13µM (no result: TDP1 inh)
CCOc1ccc(/C=C/c2ccc3ccccc3n2)cc1OCC	TDP1 cell noCPT 2.5µM, TDP1 cell CPT 2.8µM (no result: TDP1 inh)
OC(CNCC(c1ccc(Cl)cc1Cl)c1c[nH]c2ccccc12)c1ccccc1 (centres undefined)	TDP1 cell noCPT 13µM, TDP1 cell CPT inconclusive (no result: ClpP mod)
COc1ccccc1-c1cc2ccccc2[nH]1	ClpP mod 39.8µM
C[C@@H]1CN([C@H](C)CO)C(=O)CCCn2cc(nn2)CO[C@H]1CN(C)C(=O)Nc1cccc(Oc2ccccn2)c1	none (no result: TDP1 inh)
COc1ccc(OC)c(CCNC(=O)Cn2nc(C)c3c(C)n(-c4ccc(C)cc4)nc3c2=O)c1	TDP1 cell noCPT 14.6µM (no result: ClpP mod, TDP1 inh)
Cc1ccc(-n2c(C(C)C)nc3oc4ccccc4c(=O)c3c2=O)cc1	TDP1 cell CPT inconclusive
CSc1cccc(NC(=O)CN2C(=O)COc3ccc(Cl)cc32)c1	TDP1 cell noCPT 21µM, TDP1 cell CPT inconclusive
Cc1cccc(C)c1NC(=O)c1c(-c2ccccc2)noc1C	none
O=C(c1ccc2c(c1)OCO2)N(Cc1ccco1)C1(C(=O)NC2CCCCC2)CCCCC1	TDP1 cell noCPT 16.4µM, TDP1 cell CPT 11.6µM
O=C(c1ccc(OC2CCN(CCc3ccccc3)CC2)cc1)N1CCCC1	none

Screening results as filed in PubChem.
